# Results as given in ChEMBL document CHEMBL3988442, “University of Dundee, Small-Polar-MMV Screening Library” (2021).
# The whole screen tested about 48,000 compounds, of which about 13,000 (27%) showed an effect of 50% or more. This is one part of the list.
# Tested on: Wolbachia pipientis
# Assay: Anti-Wolbachia Cell-Based Screen
# Assay type: functional
# Parameters: scale not given: in the data most compounds retested in dose-response had high values
# Details: 5 µM
row,SMILES,Percent Effect [%]
1,Cc1ccc2c(c1)CN(C(=O)c1ccccc1F)C(CN(C)C)CO2.Cl (centres undefined),-8.172
2,COCCOc1ncccc1CNC(=O)N1CCOCC1,-0.8625
3,Cc1cc(F)ccc1NC(=O)Cn1cc(C(=O)O)ccc1=O,-9.145
4,O=C(C1CN(CC2CC2)CC12CCOCC2)N1CCOCC1.O=C(O)C(F)(F)F (centres undefined),0.7969
5,CCN1C(=O)[C@H]2CN(CC(C)C)C[C@H]2C12CCN(S(C)(=O)=O)CC2.O=C(O)C(F)(F)F,7.177
6,Cc1cccc(-c2nnc(C(C)NCCn3cc(C)cn3)o2)c1 (centres undefined),-10.86
7,Cc1cnn(C2CCCN(C(=O)Cc3ccc(C)s3)C2)c1 (centres undefined),107.6
8,CS(=O)(=O)CCNCc1ccc(OCc2ccccn2)cc1,-3.882
9,Cc1ncc(CN2CCOCC2)c2cc(C(=O)c3ccc(Br)cc3)oc12.Cl,126.2
10,FC(F)(F)c1c[nH]c(C2CCN(c3ncccn3)CC2)n1,-5.698
11,CC(O)(CNc1ccccn1)c1ccccc1 (centres undefined),12.1
12,CN(CCOc1ccccc1F)S(=O)(=O)CC1CCOCC1,2.029
13,COc1c(C)cnc(CN(C)C(=O)c2cccnc2N(C)C)c1C,-5.056
14,CCS(=O)(=O)N1CCC2(CC1)CC[C@@]1(C(=O)N(C)C)CN(C(C)=O)C[C@@H]21,-13.65
15,CCCN1CCN(S(=O)(=O)c2ccccc2OC)[C@H]2CS(=O)(=O)C[C@H]21,-12.25
16,COCc1cc(O)nc(C2CCCN(Cc3cccc(OC)c3)C2)n1 (centres undefined),123.8
17,Cn1cc(CN2CCc3ncnc(N4CCCC4)c3CC2)cn1,6.266
18,CC(=O)N1C[C@@H]2CN(S(=O)(=O)C3CC3)CCO[C@@H]2C1,81.74
19,COCC(C)N(C)C(=O)c1nc(S(C)(=O)=O)n2ccccc12 (centres undefined),-2.923
20,Cc1noc(C)c1CS(=O)(=O)CC(=O)N1c2ccccc2CC1C (centres undefined),25.49
21,Cc1c(Br)cc2c(c1C)OCC(N(C)C)C2=O (centres undefined),95.66
22,Cc1ccc(CNC(=O)CNCC2CCN(CCO)CC2)s1,0.4784
23,Cc1nnc(NC(=O)NCc2cccnc2N(C)C)s1,4.263
24,Fc1ccc(C(CNc2ccncn2)N2CCCC2)cc1 (centres undefined),85.77
25,CC(O)CN1CCC(CNCc2ccccc2Br)CC1 (centres undefined),-8.503

row,SMILES,Percent Effect [%]
1,CSc1nccc(N2CCCC(c3nccn3C(C)C)C2)n1 (centres undefined),6.418
2,CN(C)CC1CN(Cc2ccsc2)Cc2nccn2C1.O=C(O)C(F)(F)F.O=C(O)C(F)(F)F (centres undefined),-11.98
3,CN(C1CCN(c2ccccn2)CC1)S(=O)(=O)c1cccc(F)c1,13.53
4,O=C(O)C(F)(F)F.O=C([C@H]1C[C@@H]2CCN(C3CCOCC3)C[C@H]2O1)N1CCCC1,103.9
5,CC(=O)N1CCN(C(=O)CNc2ccc3ncsc3c2)CC1,-9.479
6,CCc1n[nH]c(C2CN(C(=O)c3ccnc(N(C)C)c3)CCO2)n1 (centres undefined),149.1
7,COCc1cc(NCc2cccnc2Oc2ccc(C)nc2)ncn1,-2.689
8,Cc1cc(N2CCCC(O)(CN(C)C(=O)CCN)C2)c2cnccc2n1 (centres undefined),91.76
9,CCCNC(=O)N1CCc2ccc(S(=O)(=O)N3CCOCC3)cc2C1,-14.34
10,CCCc1cc(CNC2CCN(c3nc4ccccc4s3)CC2)on1,114.2
11,O=C(c1ccco1)N1CC[C@@H]2[C@H]1CCC(=O)N2c1ccccc1,9.276
12,O=C(NC1COC2(CCN(Cc3ccccn3)CC2)C1)c1ccccn1.O=C(O)C(F)(F)F (centres undefined),-3.603
13,O=c1[nH]nc2c(N3CCC(NC4CCOCC4)CC3)nccn12,113.4
14,O=C1[C@H]2CN(c3ncc(F)cn3)C[C@H]2CN1CC1CC1,15.28
15,CCN(C)S(=O)(=O)N(CC)Cc1cccc(-c2ccncc2)c1,31.71
16,O=C(O)C(F)(F)F.O=S(=O)(C1CC1)N1CCO[C@@H]2CC(COCc3cccnc3)C[C@H]21 (some centres undefined),111.9
17,CCn1cc(NC(=O)c2cccc(CN3C[C@@H](C)O[C@@H](C)C3)c2)nn1,90.95
18,COC[C@H]1CCCN1c1nccc(-c2cnn(-c3ccccc3C)c2)n1,94.7
19,CN(C)CCNC(=O)[C@H]1C[C@@H]2CN(C(=O)NC3CCCC3)C[C@H]1O2.O=C(O)C(F)(F)F,6.498
20,O=C1CCC(C(=O)N2CCOC(Cc3ccccc3Cl)C2)=NN1 (centres undefined),-0.3624
21,N#CC1(C(=O)N2CCN(Cc3cscn3)CC2)CCCC1,-7.08
22,CC(C)(C)c1ccc(=O)n(CN2CCCC(C(F)(F)F)C2)n1 (centres undefined),-4.138
23,Cn1ccc(NC(=O)CN2C[C@H]3CC[C@@H]2CN(Cc2ccccn2)C3)n1,-23.26
24,C[C@@H]1CN(c2ccc(Cl)cn2)CC[C@@]1(O)C1CCOCC1,111.4
